# Measured values from PubChem BioAssay.
# Results filed as inconclusive are left out. The source made the active and inactive calls. Unless noted, no cut-off is given here; in the data, nearly all actives have AC50 up to about 26 µM.
# Tests used:
# [1] = growth inhibition of DIPG glioma cells, dose response, cell-based, SU-DIPG-XVII, MIPE5.0, CellTiter-Glo, qHTS (AID 1347060); settings: SU-DIPG-XVII viability, CellTiter-Glo ATP luminescence;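 for AC50: cells exposed to compound for 48 hours before viability readout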
# [2] = viability loss in pontine glioma line – cell-based, SU-DIPG-XXV, MIPE5.0, CellTiter-Glo, qHTS, dose response (AID 1347065); settings: CellTiter-Glo ATP luminescence;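 note: cells exposed to compound for 48 hours before ATP readout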
# [3] = JHH-DIPG-1 glioma cell viability, MIPE5.0 library, CellTiter-Glo luminescence, qHTS (AID 1347067); settings: JHH-DIPG-1 glioma viability, CellTiter-Glo ATP luminescence;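 note: cells exposed to compound for 48 hours before readout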
# [4] = SU-DIPG-XXV glioma cell viability, MIPE5.0 library, qHTS (AID 1347068; cut-off not given, nearly all actives have IC50 up to about 30 µM;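 for IC50: cells exposed to compound for 48 hours before viability readout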)
# [5] = SU-DIPG-VI glioma cell viability, MIPE4.0 library, CellTiter-Glo luminescence, qHTS (AID 1347066; cut-off not given, nearly all actives have AC50 up to about 30 µM;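 note: cells exposed to compound for 48 hours before readout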); settings: CellTiter-Glo ATP luminescence
# [6] = sensitizers of A549 cells to miR-34 induction, primary screen, imaging, A549 dox-inducible miR-34, nuclei and caspase counts (AID 1347080;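 active = compounds whose cell count with miR-34 switched on is under 0.7 times the count with it off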); settings: A549 miR-34 inducible, Hoechst nuclei count, 48 h
# [7] = survival rescue of mitochondrial mutant cells in low glucose, primary screen, MELAS cybrids, Rieske KO mouse fibroblasts, CellTiter-Glo (AID 1508586;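 active = mean z-score across replicates of 1.96 or higher in either the MELAS or the Rieske mutant cell line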;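 note: z relative to plate mean and SD of compound and empty wells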)
# [8] = modifiers of HSF1 nuclear foci, imaging, Selleck Cancer Library (AID 1347162; in the data active = plate-normalised HSF1 focus index below about 0.46); settings: human cells, at 10 µM; SSMD: measured here: HSF1 foci SSMD mean; cell count: measured here: cell number; plate-normalised HSF1 focus index: stronger effect = lower value
# [9] = ovarian cancer cell viability with rucaparib, profiling panel, oncology-focused library, rucaparib conditional (AID 1508598;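 active = normalized viability below 100% at a tested concentration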); settings: patient-derived ovarian cancer cells, CellTiter-Glo viability, 144 h, stronger effect = lower value
smiles,measurement,setting,value
COc1ccc2[nH]c(C(=O)N3CCC(CC(C)(C)O)CC3)cc2c1,outcome,[1],inactive
same,outcome,[2],inactive
same,outcome,[3],inactive
O=C(Cc1ccccc1)Nc1nnc(CCSCCc2nnc(NC(=O)Cc3ccccc3)s2)s1,outcome,[1],inactive
same,AC50,[2],11.8 µM (active)
same,AC50,[3],14.8 µM (active)
same,outcome,[4],inactive
COc1cc(N2CCN(C)CC2)ccc1Nc1ncc2c(n1)N(C)c1ccccc1C(=O)N2C,AC50,[1],18.6 µM (active)
same,AC50,[2],18.6 µM (active)
same,AC50,[3],14.8 µM (active)
COc1c(C)cc(NC(=O)c2nn(Cc3ccc(F)cc3)c3c2CN(C(=O)c2ccc[nH]2)C[C@]3(C)C(N)=O)cc1C,outcome,[1],inactive
same,outcome,[2],inactive
same,outcome,[3],inactive
CC[C@@H](Oc1cccc(CN(CCCOc2ccc(OC)cc2)c2nc3ccccc3o2)c1)C(=O)O,outcome,[1],inactive
same,outcome,[2],inactive
same,outcome,[3],inactive
same,outcome,[4],inactive
CC[C@H](NC(=O)[C@H](CS(=O)(=O)CC1CC1)N[C@@H](c1ccc(F)cc1)C(F)(F)F)C(=O)C(=O)NC1CC1,outcome,[1],inactive
same,outcome,[2],inactive
same,outcome,[3],inactive
O=C(Nc1nccs1)C(c1cc(F)ccc1O)N1Cc2ccccc2C1=O (stereo not drawn),outcome,[1],inactive
same,outcome,[2],inactive
same,outcome,[3],inactive
same,outcome,[4],inactive
O=C(Nc1nnc(-c2ccco2)o1)c1cc(-c2ccccc2)nc2ccccc12,AC50,[1],26.3 µM (active)
same,AC50,[2],20.9 µM (active)
same,AC50,[5],14.8 µM (active)
same,outcome,[4],inactive
N[C@@H](CCC(=O)O)C(=O)N[C@@H](Cc1c[nH]c2ccccc12)C(=O)O,outcome,[1],inactive
same,outcome,[2],inactive
same,outcome,[3],inactive
same,outcome,[4],inactive
N=C(N)c1ccc2nc(-c3cc(CC(=O)N[C@@H](CC(=O)O)C(=O)O)cc(-c4cc(S(N)(=O)=O)ccc4O)c3O)[nH]c2c1,outcome,[1],inactive
same,outcome,[2],inactive
same,outcome,[3],inactive
same,outcome,[4],inactive
C[C@@H]1COCCN1c1cc(-c2ccnn2C)c2ccnc(-c3ccn[nH]3)c2n1,AC50,[1],1.48 µM (active)
same,AC50,[2],1.86 µM (active)
same,AC50,[3],5.25 µM (active)
Cc1c(NC(=O)c2cc3c(s2)CCCC3)cccc1-c1cn(C)c(=O)c(Nc2ccc(C3C(=O)N(C)CCN3C)cc2)n1 (stereo not drawn),AC50,[1],23.5 µM (active)
same,AC50,[2],18.6 µM (active)
same,AC50,[3],18.6 µM (active)
CCc1c(C(=O)NNC(=O)[C@@H](O)c2cc(F)cc(F)c2)ccc(O)c1C,outcome,[1],inactive
same,outcome,[2],inactive
same,outcome,[3],inactive
CCS(=O)(=O)N1CC(CC#N)(n2cc(-c3ncnc4[nH]ccc34)cn2)C1,AC50,[1],18.6 µM (active)
same,AC50,[2],18.6 µM (active)
same,outcome,[5],inactive
same,outcome,[3],inactive
same,fold change,"[6]; stronger effect = lower value, cell number ratio, induced over uninduced",0.973 (inactive)
same,fold change,[6]; measured here: relative caspase fold change +Dox/-Dox,0.869
same,cell count,"[6]; measured here: total cells with miR-34 induction, stronger effect = lower value",8770
same,cell count,[6]; measured here: total cells without miR-34 induction,9020
same,z-score,"[7]; MELAS cybrid survival, CellTiter-Glo 48 h, stronger effect = higher value",-0.48 (inactive)
same,z-score,"[7]; Rieske KO mouse fibroblast survival, CellTiter-Glo 72 h",0.0326
CCO[C@@H]1OC(=O)C[C@@H]1NC(=O)[C@@H]1CCCN2C(=O)CC[C@H](NC(=O)c3nccc4ccccc34)C(=O)N12,outcome,[1],inactive
same,outcome,[2],inactive
same,outcome,[3],inactive
same,outcome,[4],inactive
Cc1nnc(C[C@@H]2C=C(c3ccc(Cl)cc3)c3ccccc3-n3c(C)nnc32)o1,AC50,[1],26.3 µM (active)
same,AC50,[2],14.8 µM (active)
same,AC50,[3],18.6 µM (active)
COC1CCC(N2C(=O)CNc3ncc(-c4ccc(C(C)(C)O)nc4)nc32)CC1 (stereo not drawn),AC50,[1],9.34 µM (active)
same,AC50,[2],11.8 µM (active)
same,AC50,[3],16.6 µM (active)
same,IC50,[4],14.8 µM (active)
C[C@]1(C(=O)N(CCCC(=O)O)Cc2cccc(Cl)c2)CCN1C(=O)c1csc2ccccc12,outcome,[1],inactive
same,outcome,[2],inactive
same,outcome,[3],inactive
same,outcome,[4],inactive
COCCNCc1ccc(-c2cc3nccc(Oc4ccc(NC(=S)NC(=O)Cc5ccc(F)cc5)cc4F)c3s2)nc1,AC50,[1],7.42 µM (active)
same,AC50,[2],4.17 µM (active)
same,AC50,[3],7.42 µM (active)
same,IC50,[4],9.34 µM (active)
CO[C@@H]1C(N(C)C(=O)c2ccccc2)C[C@H]2O[C@]1(C)n1c3ccccc3c3c4c(c5c6ccccc6n2c5c31)C(=O)NC4=O (stereo partly drawn),AC50,[1],0.934 µM (active)
same,AC50,[2],0.934 µM (active)
same,outcome,[5],inactive
Oc1ccc([C@@H]2Oc3ccc(O)cc3[C@@H]3CCC[C@@H]32)cc1,AC50,[1],13.2 µM (active)
same,AC50,[2],11.8 µM (active)
same,outcome,[5],inactive
Cc1ccc(-c2nn(C(C)(C)CNC(=O)c3ccncc3)c3ncnc(N)c23)cc1,AC50,[1],10.5 µM (active)
same,AC50,[2],13.2 µM (active)
same,AC50,[3],13.2 µM (active)
same,IC50,[4],14.8 µM (active)
CCc1ccc2nc(Nc3cc(Cc4ccccc4)nc(NC4CCC(O)CC4)n3)sc2c1 (stereo not drawn),AC50,[1],26.3 µM (active)
same,AC50,[2],18.6 µM (active)
same,AC50,[3],20.9 µM (active)
same,outcome,[4],inactive
Cc1c(-c2ccnn2C)cc(C(=O)NCc2ccc(S(C)(=O)=O)cn2)c(=O)n1-c1cccc(C(F)(F)F)c1,outcome,[1],inactive
same,outcome,[2],inactive
same,outcome,[3],inactive
O=C1OC2(CCC(C(=O)Nc3ccn(-c4ccccc4F)n3)CC2)c2cnccc21 (stereo not drawn),outcome,[1],inactive
same,outcome,[2],inactive
same,outcome,[3],inactive
same,outcome,[4],inactive
C[C@@H](Oc1cc(-n2cnc3ccc(CN4CCN(C)CC4)cc32)sc1C(N)=O)c1ccccc1C(F)(F)F,AC50,[1],0.0525 µM (active)
same,AC50,[2],0.0372 µM (active)
same,AC50,[5],18.7 µM (active)
same,SSMD,[8],1.17
same,cell count,[8],6420
same,plate-normalised HSF1 focus index,[8],1.06 (inactive)
same,viability,"[9]; at 0.000305 µM, OCI-C5x cells, with rucaparib 10 µM, 100% = cells with rucaparib alone",99.2% (active)
same,viability,"[9]; at 0.000305 µM, OCI-C5x cells, without rucaparib",88.3% (active)
same,viability,"[9]; at 0.000305 µM, OCI-P5x cells, with rucaparib 20 µM, 100% = cells with rucaparib alone",87% (active)
same,viability,"[9]; at 0.000305 µM, OCI-P5x cells, without rucaparib",33.3% (active)
same,viability,"[9]; at 0.00122 µM, OCI-C5x cells, with rucaparib 10 µM, 100% = cells with rucaparib alone",92.1% (active)
same,viability,"[9]; at 0.00122 µM, OCI-C5x cells, without rucaparib",72.7% (active)
same,viability,"[9]; at 0.00122 µM, OCI-P5x cells, with rucaparib 20 µM, 100% = cells with rucaparib alone",73.8% (active)
same,viability,"[9]; at 0.00122 µM, OCI-P5x cells, without rucaparib",22% (active)
same,viability,"[9]; at 0.00488 µM, OCI-C5x cells, with rucaparib 10 µM, 100% = cells with rucaparib alone",76.5% (active)
same,viability,"[9]; at 0.00488 µM, OCI-C5x cells, without rucaparib",44% (active)
same,viability,"[9]; at 0.00488 µM, OCI-P5x cells, with rucaparib 20 µM, 100% = cells with rucaparib alone",73.2% (active)
same,viability,"[9]; at 0.00488 µM, OCI-P5x cells, without rucaparib",18% (active)
same,viability,"[9]; at 0.0195 µM, OCI-C5x cells, with rucaparib 10 µM, 100% = cells with rucaparib alone",46.7% (active)
same,viability,"[9]; at 0.0195 µM, OCI-C5x cells, without rucaparib",33.6% (active)
same,viability,"[9]; at 0.0195 µM, OCI-P5x cells, with rucaparib 20 µM, 100% = cells with rucaparib alone",62.1% (active)
same,viability,"[9]; at 0.0195 µM, OCI-P5x cells, without rucaparib",13.6% (active)
same,viability,"[9]; at 0.0781 µM, OCI-C5x cells, with rucaparib 10 µM, 100% = cells with rucaparib alone",41.7% (active)
same,viability,"[9]; at 0.0781 µM, OCI-C5x cells, without rucaparib",30.9% (active)
same,viability,"[9]; at 0.0781 µM, OCI-P5x cells, with rucaparib 20 µM, 100% = cells with rucaparib alone",62.6% (active)
same,viability,"[9]; at 0.0781 µM, OCI-P5x cells, without rucaparib",15.3% (active)
same,viability,"[9]; at 0.313 µM, OCI-C5x cells, with rucaparib 10 µM, 100% = cells with rucaparib alone",34.4% (active)
same,viability,"[9]; at 0.313 µM, OCI-C5x cells, without rucaparib",22.2% (active)
same,viability,"[9]; at 0.313 µM, OCI-P5x cells, with rucaparib 20 µM, 100% = cells with rucaparib alone",70.6% (active)
same,viability,"[9]; at 0.313 µM, OCI-P5x cells, without rucaparib",13.4% (active)
same,viability,"[9]; at 1.25 µM, OCI-C5x cells, with rucaparib 10 µM, 100% = cells with rucaparib alone",38.1% (active)
same,viability,"[9]; at 1.25 µM, OCI-C5x cells, without rucaparib",28.8% (active)
same,viability,"[9]; at 1.25 µM, OCI-P5x cells, with rucaparib 20 µM, 100% = cells with rucaparib alone",62.3% (active)
same,viability,"[9]; at 1.25 µM, OCI-P5x cells, without rucaparib",15.1% (active)
same,viability,"[9]; at 5 µM, OCI-C5x cells, with rucaparib 10 µM, 100% = cells with rucaparib alone",51.4% (active)
same,viability,"[9]; at 5 µM, OCI-C5x cells, without rucaparib",3.97% (active)
same,viability,"[9]; at 5 µM, OCI-P5x cells, with rucaparib 20 µM, 100% = cells with rucaparib alone",0.676% (active)
same,viability,"[9]; at 5 µM, OCI-P5x cells, without rucaparib",11.4% (active)
